The values below come from PubChem BioAssay AID577 (University of Pittsburgh Molecular Library Screening Center, 2007).

Each structure is given as a SMILES string. Hit rate of the full screen: of about 65,000 compounds, about 120 (0.18%) were called active. Rule as the data show it: active = z-score below about -3; inactive = the rest. This excerpt belongs to a sample that is enriched for actives.

The target of this test is Genome polyprotein (West Nile virus) (UniProt P06935). The experiment in a line: inhibitors of WNV NS2B-NS3 protease, primary screen, biochemical, fluorogenic substrate (AID 577). To be noted: fluorogenic substrate Ex360/Em465, active compounds read low.
Sequence of Genome polyprotein (West Nile virus) (P06935 1371-1501 limits assumed): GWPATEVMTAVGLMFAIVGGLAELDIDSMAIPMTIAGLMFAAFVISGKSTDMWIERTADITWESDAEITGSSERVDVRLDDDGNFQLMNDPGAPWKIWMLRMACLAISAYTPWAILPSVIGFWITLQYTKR
Sequence of Genome polyprotein (West Nile virus) (P06935 1502-1679 limits assumed): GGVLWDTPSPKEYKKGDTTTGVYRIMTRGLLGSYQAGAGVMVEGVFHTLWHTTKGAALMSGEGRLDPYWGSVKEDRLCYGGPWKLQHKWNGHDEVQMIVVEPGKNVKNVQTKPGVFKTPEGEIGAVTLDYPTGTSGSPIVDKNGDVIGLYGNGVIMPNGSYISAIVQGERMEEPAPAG
As for `O=C(CCCN1C(=O)CSc2ncccc21)N1CCN(c2cccc(C(F)(F)F)c2)CC1`, the z-score was 0.85 (inactive).

Consider `Cc1cc(NC(=O)CCC(=O)N(c2cccc(F)c2)C(C(=O)NC2CCCC2)c2ccncc2)no1` (stereo not drawn), for which the z-score was 1.41 (inactive). Consider `O=C(c1ccco1)N(Cc1nc2ccccc2c(=O)[nH]1)C1CCCC1`, for which the z-score was -1.19 (inactive). Take `COc1ccc(-c2ccc(Nc3ccc(S(=O)(=O)N4CCCC4)cc3)nn2)cc1OC`: the z-score is -0.56 (inactive). As for `COC(=O)c1oc2ccc(Br)cc2c1NC(C)=O`, the z-score is 0.25 (inactive).

For `COc1ccc(CC(=O)Nc2ccc(-c3nnc(-c4ccc(C)cc4)o3)cc2)cc1`, the z-score is 0.17 (inactive). In the case of `CCOC(=O)N1CCN(C(=O)c2ccc(S(=O)(=O)c3ccc(C)cc3)c(NC(C)=O)c2)CC1`, the z-score is 0.25 (inactive). On to `CCCOc1ccc(Cn2c(O)cc(=O)[nH]c2=O)cc1`, for which the z-score was 0.4 (inactive). Regarding `CCCCn1c(CCCNC(=O)CC)nc2ccccc21`, the z-score is 0.2 (inactive). As for `CCOC(=O)C1CCCN(C(=O)CN(c2ccc(OC)cc2)S(=O)(=O)c2c(C)noc2C)C1` (stereo not drawn), the z-score was -0.04 (inactive). On to `CCOc1ccccc1NC(=O)CCc1ccc(C)o1`, for which the z-score was -0.55 (inactive). Regarding `CC(=O)c1ccc(NC(=O)N[C@@H](Cc2ccccc2)C(=O)O)cc1`, the z-score was 1.38 (inactive).

Turning to `O=C(Nc1ccccc1N1CCCCC1)c1ccc2nccnc2c1`, the z-score was -0.92 (inactive). On to `c1ccc(-c2noc(-c3cccs3)n2)nc1`, for which the z-score is -0.18 (inactive).

As for `Cc1nnc(SCC(=O)Nn2cnnc2)s1`, the z-score is 0.2 (inactive). The value for `Cc1cc(C)c(C)c(S(=O)(=O)Nc2ccc(O)cc2)c1C` was -1.62 (inactive); that for `Cc1ccc(C)c(NC(=O)C2CC(=O)N(C(C)C)C2)c1` (stereo not drawn) was -0.7 (inactive). For `COc1ccc(NC(=O)Nc2cccc3cccnc23)cc1`, the z-score was -0.61 (inactive). `COc1ccc(CC(NC(C)=O)C(=O)NC2CCN(C(=O)Nc3ccc(C#N)cc3)CC2)cc1OC` (stereo not drawn): the z-score was -0.8 (inactive). As for `CCOC(=O)Cn1c(CN(Cc2ccccc2)Cc2ccccc2)nc2c1c(=O)[nH]c(=O)n2C`, the figure is 1.45 (inactive); as for `CCN(CC)C(=O)CSc1nnc(-c2cnccn2)n1-c1ccc(C)cc1`, 0.78 (inactive); as for `CCCOc1ccc(NC(=O)C2CCCNC2=O)cc1` (stereo not drawn), 0.11 (inactive). The value for `CCOC(=O)c1ccc(Nc2cc(C)nc3nc(C)nn23)cc1` was -0.96 (inactive); that for `O=c1[nH][nH]c(=O)c2cc(N3CCCC3)ccc12` was 0.92 (inactive); that for `CC(=O)N1CCN(C(=O)c2cccc(S(=O)(=O)Nc3ccc(C)cc3)c2)CC1` was -4.83 (active). With `COc1ccc(OC)c(-n2cc3c(=O)n(C)c(=O)n(C)c3c2)c1`, the z-score is 0.45 (inactive). Consider `CCOC(=O)C1=C(CNC2CCCCC2)NC(=O)NC1c1cc(C)ccc1C` (stereo not drawn), for which the z-score is -0.35 (inactive). `CC1CSc2nnc(CCc3ccccc3)n21` (stereo not drawn): the z-score was -0.75 (inactive). Take `Cc1cccc(N2CC(C)Cn3c2nc2c3c(=O)n(CC(=O)OCc3ccccc3)c(=O)n2C)c1` (stereo not drawn): the z-score is -0.58 (inactive).

In the case of `Cc1c(C(=O)Nc2ccccc2Cl)oc2ccc(S(=O)(=O)N3CCC4(CC3)OCCO4)cc12`, the z-score is -1.64 (inactive). In the case of `C[C@H](NC(=O)NCCc1ccccc1)C(=O)O`, the z-score is 0.46 (inactive). As to `COc1ccc(CCNC(=O)CSc2nnc(-c3cccc(F)c3)o2)cc1OC`, the z-score is 0.62 (inactive).

As to `CCOc1ccccc1Oc1cn[nH]c1-c1ccc(OC)cc1O`, the z-score is -0.64 (inactive). `CCOc1ccc(OCC)c(NC(=O)CSc2nnc(Cn3cnc4ccccc43)n2C)c1`: the z-score is 1.68 (inactive). Turning to `CC(C)OCCCNC(=O)C1CC(=O)N(C2CCCCCCC2)C1` (stereo not drawn), the z-score is -1.25 (inactive). On to `c1ccc(-c2cn3cccnc3n2)cc1`, for which the z-score was 1.38 (inactive). Turning to `O=C(CN1C(=O)COc2ccccc21)Nc1ccc(F)cc1`, the z-score was 1.4 (inactive). Take `COc1ccc(/C(O)=C2/C(=O)C(=O)N(c3nc(C)c(C)s3)C2c2ccco2)cc1` (stereo not drawn): the z-score is -0.46 (inactive). For the molecule `Cc1c(C(=O)NCC2CCCO2)sc2nc(-c3ccccc3)cn12` (stereo not drawn), the z-score is 0.86 (inactive). Take `Cn1c(=O)c2[nH]c(NCC3CCCO3)nc2n(-c2ccccc2)c1=O` (stereo not drawn): the z-score was -0.17 (inactive).

Regarding `CCOC(=O)c1sc(NC(=O)C(CC)Sc2nccn2C)nc1C` (stereo not drawn), the z-score was 0.77 (inactive).

Turning to `CC(C)CCNC(=O)CN(C(=O)Cn1nnc(-c2ccc(F)cc2)n1)C1CCCC1`, the z-score was -0.44 (inactive). As for `Nc1cc(OC(=O)c2ccccc2Br)nn1S(=O)(=O)c1ccccc1`, the figure is -6.2 (active). Take `O=C(NCc1ccco1)c1ccc(CS(=O)(=O)Cc2ccc(F)cc2)o1`: the z-score is -0.19 (inactive). As for `Cn1c(=O)[nH]c(=O)c2c1nc(N1CCN(CCO)CC1)n2CCSc1nc2ccccc2s1`, the z-score was 0.89 (inactive). For the molecule `O=C(CC1OC(=O)c2ccccc21)NC1CCCCC1` (stereo not drawn), the z-score is -0.53 (inactive).

Take `Clc1ccc(C=NC23CN4CN(CN(C4)C2)C3)cc1`: the z-score was 1.48 (inactive). For the molecule `CCOC(=O)N1CCC(NC(=O)C(C)n2c3ccccc3c3cnn(C)c(=O)c32)CC1` (stereo not drawn), the z-score is -0.72 (inactive).

As for `CCC(=O)N1CCN=C1SCc1ccc(F)cc1`, the z-score is 0.56 (inactive). As for `O=C(O)C1C2C=CC(C2)C1C(=O)N1CCN(CCO)CC1` (stereo not drawn), the figure is 0.43 (inactive); as for `CCCOc1ccc2c3c(c(=O)oc2c1OCCC)CCC3`, -0.02 (inactive). With `C=CCOc1ccc(/C=N/n2cncn2)cc1OC`, the z-score was 1.7 (inactive). For the molecule `COc1cc2c(cc1NC(=O)CN1CCN(S(=O)(=O)c3ccc(F)cc3)CC1)oc1ccccc12`, the z-score was -0.05 (inactive).

Take `CC(C(=O)N1CCOCC1)N1c2cccc3cccc(c23)S1(=O)=O` (stereo not drawn): the z-score was -0.43 (inactive). Regarding `CC1CCN(c2nc3c(c(=O)[nH]c(=O)n3C)n2CCCc2ccccc2)CC1`, the z-score is -0.61 (inactive). As for `Cn1c(=NC(=O)c2cnccn2)sc2ccccc21`, the figure is -1.53 (inactive); as for `Fc1ccc(OCc2nn3c(Cn4nnc5ccccc54)nnc3s2)cc1`, 1.56 (inactive); as for `CCCN(CCC)CCNC(=O)c1cc2c(C)nc3ccccc3c2o1`, 0.99 (inactive). The value for `COC(=O)C1=C(C)NC2=C(C(=O)c3ccccc32)C1c1ccc(-c2ccc(C(=O)O)cc2)o1` (stereo not drawn) was 0.76 (inactive); that for `COCCCN(C(=O)Cn1ncc2c(=O)oc3ccc(C)cc3c21)C(C)c1ccncc1` (stereo not drawn) was -0.67 (inactive).

Consider `CCCC(=O)Nc1cccc(-c2cn3ccsc3n2)c1`, for which the z-score was -1.1 (inactive).

On to `CCOC(=O)C1CCCN(C(=O)Cn2ncc3c(=O)oc4ccc(C)cc4c32)C1` (stereo not drawn), for which the z-score is -0.8 (inactive). Consider `O=S(=O)(NCc1ccccn1)c1ccc(F)cc1`, for which the z-score was -0.56 (inactive). The value for `O=C(NCC1CCCO1)C(C(=O)c1ccccc1)n1cc(Cl)ccc1=O` (stereo not drawn) was -0.94 (inactive). For `COc1ccc(NC(=O)CN(C)S(=O)(=O)c2ccccc2)cc1OC`, the z-score was -0.74 (inactive).

Consider `COc1ccc(OC)c(S(=O)(=O)Nc2ccccc2F)c1`, for which the z-score was 0.89 (inactive). For the molecule `CCOC(=O)N1CCN(C(=O)CN(C2CCCCC2)S(C)(=O)=O)CC1`, the z-score is -1.44 (inactive). As for `Cc1ccc(S(=O)(=O)n2nc(OC(=O)C(C)(C)C)cc2N)cc1`, the figure is 0.18 (inactive); as for `COCCn1c(CN(Cc2ccccc2)Cc2ccccc2)nc2c1c(=O)n(C)c(=O)n2C`, 0.73 (inactive); as for `O=C(NC1CCCCC1)N1CCc2[nH]c3ccccc3c2C1`, 0.65 (inactive).

Take `CC(NC(=O)CN1CCN(Cc2ccc(Cl)cc2)C1=O)c1ccc2c(c1)OCCO2` (stereo not drawn): the z-score is 0.67 (inactive). In the case of `CCn1c(SCCC(C)C)nnc1-c1c[nH]c2ccccc12`, the z-score was -0.65 (inactive). For `CCC(C(=O)N1CCOCC1)n1c(C(=O)OC)cc2occc21` (stereo not drawn), the z-score is -1.12 (inactive). Turning to `CCCn1c(O)c(CN2CCCC(C)C2)c(C)c(C#N)c1=O` (stereo not drawn), the z-score is -0.51 (inactive). On to `COCc1cc(C)nc(SCC(=O)Nc2cccc(C)c2)c1C#N`, for which the z-score is 1.36 (inactive).

In the case of `CC(C)c1ccc(NS(=O)(=O)c2cn(C)c(=O)n(C)c2=O)cc1`, the z-score was -1.04 (inactive).

On to `COc1ccc(C(=O)c2oc3ccc(Br)cc3c2NC(C)=O)cc1`, for which the z-score is -3 (active). The value for `O=C(NCc1cccnc1)c1ccc(CS(=O)(=O)c2ccc(Br)cc2)o1` was -0.48 (inactive); that for `O=C(Nc1ccc2c(c1)OCO2)C1CC(c2c(F)cccc2Cl)=NO1` (stereo not drawn) was 1.16 (inactive); that for `O=c1c2c(nc3n1CCCCC3)sc1c(O)cccc12` was -0.99 (inactive). Take `Cc1noc(C)c1COC(=O)Cn1c(C)nc2ccccc21`: the z-score is -1.33 (inactive). As for `CNC(=O)n1ccc(C(=O)N2CCCCC2)n1`, the z-score is 1.25 (inactive). With `COc1ccc(-c2cn3ccsc3n2)cc1`, the z-score was -7.48 (active). On to `COc1ccc(CCNS(=O)(=O)c2ccc(F)cc2)cc1OC`, for which the z-score was -0.37 (inactive). As to `CC1Cc2ccccc2N1C(=O)CSc1nnc(-c2ccc(S(=O)(=O)N3CCCCC3)cc2)o1` (stereo not drawn), the z-score is 0.94 (inactive). Turning to `Clc1ccc(Cc2nn3c(-c4ccncc4)nnc3s2)cc1`, the z-score is 0.04 (inactive).

Consider `Cc1ccc(OCC(=O)Nc2ccc(-c3nnc(-c4ccco4)o3)cc2)cc1`, for which the z-score is -3.16 (active). For `Cn1c(=O)c2c(ncn2CC(=O)N2CCN(c3ccccc3)CC2)n(C)c1=O`, the z-score is 0.25 (inactive). For `NS(=O)(=O)c1cc2c(cc1Cl)NC(C(Cl)Cl)NS2(=O)=O` (stereo not drawn), the z-score is 1.86 (inactive). As to `CCCCN(CC)C(=O)CN(C)S(=O)(=O)c1cccc2nsnc12`, the z-score was 1.67 (inactive). With `Oc1ccc(Cl)cc1/C=N/c1nc2ccccc2[nH]1`, the z-score is -0.26 (inactive). Consider `O=C(Nc1nnc(-c2ccc(Cl)cc2)o1)c1ccccc1Br`, for which the z-score was 2.56 (inactive).

As to `O=C(Cc1c(F)cccc1Cl)N1CCN(C(=O)c2ccco2)CC1`, the z-score was 0.71 (inactive). The value for `O=C(CNC(=O)c1ccc(Cl)cc1Cl)NCC(=O)Nc1ccccc1N1CCOCC1` was -1.5 (inactive); that for `CCCCN=C(N)/C(C(=O)OCC)=C(\O)c1ccc(OC)cc1` was 0.82 (inactive). As for `CCOC1CCCCC1NS(=O)(=O)c1ccc(Cl)cc1` (stereo not drawn), the figure is -0.25 (inactive); as for `CCOC(=O)c1sc(=S)n2c1[nH]c(=O)c1ccc(C(=O)OC)cc12`, 0.38 (inactive); as for `Cc1ccc(-n2c(Cc3cccs3)nnc2SCC(=O)OC(C)C)cc1`, -0.91 (inactive).
